Records with an inconclusive call do not appear. Calls of active or inactive are those of the source. The call rests on the fitted dose curve; in most records, active means well fitted activation curve with a large enough effect; inconclusive means small, poorly fitted or top-dose-only effect; inactive means flat fitted curve, though single readings scatter.
Assay: qHTS for Activators of Parkin Expression: LOPAC Validation Assay (NLuc Reporter) (AID 720572;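 further: 0% = DMSO and 100% = positive control compound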)
Settings: Parkin promoter NanoLuc reporter cells, luminescence, percent of positive control, DMSO as zero; series mostly up to 46.1 µM; activation: at the top concentration
Summary of the method: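 Neuronal cells with a Parkin promoter-driven FLuc/NLuc coincidence reporter were treated 24 h at 37 C in 7-point dose response (LOPAC). NLuc luminescence read after FLuc; signals normalized to DMSO and positive control (100%).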

SMILES	activation	outcome
O=C(O)CCCc1ccc(N(CCCl)CCCl)cc1	-7.53% (inactive)	
CC(C)c1cccc(C(C)C)c1O	-2.84% (inactive)	
CN1C(=O)CCS(=O)(=O)C1c1ccc(Cl)cc1 (stereo not given)	-2.74% (inactive)	
CC(C)N(CCC(C(N)=O)(c1ccccc1)c1ccccn1)C(C)C (stereo not given)		inactive
O=c1[nH]oc2c1CCNC2	1.22% (inactive)	
Cc1ncsc1CCCl	-1.76% (inactive)	
CC(C)(C)NCC(O)c1ccccc1Cl (stereo not given)	0.846% (inactive)	
COc1ccc2c(c1OC)C(=O)O[C@H]2[C@@H]1c2cc3c(cc2CCN1C)OCO3	2.59% (inactive)	
CCC1(c2ccc(N)cc2)CCC(=O)NC1=O (stereo not given)	-3.49% (inactive)	
NCCc1ccc(O)cc1	-1.72% (inactive)	
CCCCC/C=C\C/C=C\C/C=C\C/C=C\CCCC(=O)NCC(=O)O	-0.353% (inactive)	
C=C(C)[C@H]1CN[C@H](C(=O)O)[C@H]1CC(=O)O	0.513% (inactive)	
CC(NC(C)(C)C)C(=O)c1cccc(Cl)c1 (stereo not given)	3% (inactive)	
O=P1(N(CCCl)CCCl)NCCCO1 (stereo not given)	-5.9% (inactive)	
O=C(CCCN1CCC2(CC1)C(=O)NCN2c1ccccc1)c1ccc(F)cc1	-1.75% (inactive)	

From PubChem BioAssay (NCATS)
